The record followed here is ChEMBL document CHEMBL3988442, “University of Dundee, Small-Polar-MMV Screening Library” (2021).

The target in test [1] is T1, Aspartate--tRNA(Asp/Asn) ligase (Mycobacterium tuberculosis (strain ATCC 25618 / H37Rv)) (UniProt P9WFW3). Also: in the data most compounds retested in dose-response had high values.
T1 sequence (whole entry): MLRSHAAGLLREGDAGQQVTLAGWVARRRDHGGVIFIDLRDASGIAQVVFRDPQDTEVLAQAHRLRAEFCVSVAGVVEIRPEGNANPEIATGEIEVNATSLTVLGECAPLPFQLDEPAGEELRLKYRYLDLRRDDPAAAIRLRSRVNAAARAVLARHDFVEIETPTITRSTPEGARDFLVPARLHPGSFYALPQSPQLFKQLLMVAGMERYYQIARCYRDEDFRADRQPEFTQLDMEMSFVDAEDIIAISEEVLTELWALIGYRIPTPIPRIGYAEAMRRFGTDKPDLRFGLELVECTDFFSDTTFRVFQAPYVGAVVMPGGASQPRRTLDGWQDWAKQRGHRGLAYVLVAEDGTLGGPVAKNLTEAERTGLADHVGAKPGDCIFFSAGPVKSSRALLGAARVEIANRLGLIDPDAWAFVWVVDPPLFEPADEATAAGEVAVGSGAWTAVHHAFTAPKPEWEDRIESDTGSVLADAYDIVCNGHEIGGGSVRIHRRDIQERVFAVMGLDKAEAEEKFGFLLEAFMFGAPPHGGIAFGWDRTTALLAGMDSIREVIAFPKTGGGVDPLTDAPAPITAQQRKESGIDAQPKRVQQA
Description: Assay for Asp RNA synthetase-1 from Mycobacterium tuberculosis. Type of test: functional. Also noted: scale not given: direction of the effect not stated beside the values. The conditions noted are these: 30 µM.

For test [2], the target named is Shiga toxin 2 (Escherichia coli O157:H7) (UniProt P09385+P09386). Description: E. coli 0.157:H7 Shiga Toxin SOP - stx2 screening assay. The conditions noted are these: 30 µM. Format: functional. Also noted: scale not given: direction of the effect not stated beside the values.

On to `CN(C)C(=O)N1CCc2c(CNc3ncccn3)cncc2C1`, for which the Percent Effect is 0.757% in test [1] and -10.5% in test [2].

As to `Cc1nn(C)c(C)c1C1CCCN1Cc1cccc(C(=O)N(C)C)c1` (configuration not stated), the Percent Effect in test [1] was -0.742%; in test [2] it was -11.2%.

Take `Cn1nnc2cc(C(=O)N3CCCC3Cc3ccccc3)ccc21` (configuration not stated): the Percent Effect was 2.04% in test [1] and -54.6% in test [2].

For `c1cc2n(n1)CC(CNCc1ccc(OC3CCCCC3)nc1)CN2` (configuration not stated), the Percent Effect in test [1] is -3.37%; in test [2] it was -39.3%.

For `Cn1ncc2c1NC(=O)CC2c1ccc(Cl)cc1Cl` (configuration not stated), the Percent Effect in test [1] is 5.72%; in test [2] it was -26.2%.

For `Cc1nn(C)c(C)c1C1CCCN1Cc1nc(-c2ccco2)oc1C` (configuration not stated), the Percent Effect in test [1] was -1.54%; in test [2], 22.6%.

With `Cc1nc(NC2CCCC2)cc(C2CCN2C(=O)c2ccccc2)n1` (configuration not stated), the Percent Effect is -4.99% in test [1] and -18.1% in test [2].

For `CC(C)CN1CCC2(C=C(C(=O)N3CCCC3)c3ccccc32)CC1`, the Percent Effect in test [1] was 0.582%; in test [2], -8.02%.

With `CN(Cc1noc(C2CC2)n1)C1CCN(Cc2nnc(C3CC3)o2)C1` (configuration not stated), the Percent Effect was 4.05% in test [1] and -15.5% in test [2].

Take `CC(=O)N1CC[C@@H]2CN(C(=O)c3ccco3)CCO[C@@H]2C1`: the Percent Effect in test [1] was 4.25%; in test [2] it was -3.17%.

For the compound `CCn1cc(CN2CCCN(C(=O)CCc3ccncc3)CC2)cn1`, the Percent Effect in test [1] is 0.516%; in test [2], -80.5%.

`COC(=O)Cn1c(=O)nc2n1C(=O)N(c1ccccc1)C2`: the Percent Effect was 1.18% in test [1] and -22.6% in test [2].

As for `c1ccc(C2CCCN2Cc2nnnn2C2CC2)cc1` (configuration not stated), the figures for the Percent Effect in test [1] and in test [2] were -2.81% and -5.38%, respectively.

Turning to `CNC(=O)c1ccc(C(=O)N2CCCC(n3cc(C)cn3)C2)cn1` (configuration not stated), the Percent Effect in test [1] was -5.95%; in test [2], -41.9%.

`COc1cnc(C2(O)CCN(C(=O)c3cccnc3)CC2)c(OC)n1`: the Percent Effect in test [1] amounted to 0.313%; in test [2], 17.2%.

In the case of `FC(F)(F)c1cc(N2CCc3ncnc(NC4CC4)c3CC2)ncn1`, the Percent Effect in test [1] is 5.62%; in test [2], -15.2%.

On to `Cc1nc(CN(Cc2cccs2)C2CCS(=O)(=O)C2)oc1C` (configuration not stated), for which the Percent Effect in test [1] was -1.77%; in test [2], 34.6%.

Take `Cc1csc(N2CCN(C(=O)CCn3cncn3)CC2)n1`: the figures for the Percent Effect in test [1] and in test [2] were -4.23% and -2.86%, respectively.

On to `CCOc1ncccc1NC(=O)NC1CCN(S(C)(=O)=O)CC1`, for which the Percent Effect in test [1] is 5.32%; in test [2], -16.8%.

On to `O=C(NCc1ccccn1)c1nnn(-c2ccc(Br)cc2)n1`, for which the figures for the Percent Effect in test [1] and in test [2] were -5.38% and -13.6%, respectively.

With `COc1cccc(COCC(=O)N2CCN(CC(C)(C)O)CC2)c1`, the results for the Percent Effect in test [1] and in test [2] were -1.7% and 9.82%, respectively.

As to `COc1ccccc1CNC(=O)Cn1ncc2c1c(C)nn2C`, the figures for the Percent Effect in test [1] and in test [2] were -0.668% and -20.2%, respectively.

As for `O=C(NCc1ccccn1)[C@@H]1CCO[C@@H]2CCN(Cc3ccoc3)C[C@H]21`, the results for the Percent Effect in test [1] and in test [2] were 7.04% and 4.93%, respectively.

On to `CCOc1ccc(C(C)NC(=O)N2CCC(C(N)=O)CC2)cc1OC` (configuration not stated), for which the figures for the Percent Effect in test [1] and in test [2] were -0.725% and 10.2%, respectively.

For the compound `CC(C)CN1CCC(NC(=O)c2ccc(F)cc2I)CC1`, the Percent Effect in test [1] is -2.95%; in test [2], -20.7%.

For `Cc1cc(C)n(CC2CCCN2CCc2ccncc2)n1` (configuration not stated), the Percent Effect in test [1] is -1.26%; in test [2], -7.41%.

`Cc1cc(F)ccc1S(=O)(=O)NCc1cccc(C(=O)N2CCCC2)c1`: the Percent Effect in test [1] is -1.3%; in test [2], 30.6%.

For the compound `Cc1nc(CCNC(=O)NC2CCN(c3ncccn3)CC2)cs1`, the Percent Effect was -2.14% in test [1] and -10% in test [2].

With `CN1[C@H](CN2CCCC2)C[C@@H]2CN(C(=O)Cc3cccs3)CC[C@@H]21`, the Percent Effect in test [1] is 3.89%; in test [2], -16%.

Take `Cc1cn2c(n1)CCC(NC(=O)CCn1cncn1)C2` (configuration not stated): the Percent Effect in test [1] was -0.674%; in test [2], 21.7%.

In the case of `COCc1ncc(CN2CCC(Oc3ccccc3OC)CC2)cn1`, the results for the Percent Effect in test [1] and in test [2] were 0.276% and -1.31%, respectively.

For `Cc1nn(CC(=O)N2CCCCC2Cn2cccn2)c(C)c1Cl` (configuration not stated), the figures for the Percent Effect in test [1] and in test [2] were -0.127% and -13.2%, respectively.

As to `COc1ccc(C(C)NC(=O)NCCCn2cncn2)cc1F` (configuration not stated), the Percent Effect was 7.3% in test [1] and -14.5% in test [2].

For `OC(CNCCn1cccn1)c1ccc(F)c(F)c1` (configuration not stated), the Percent Effect in test [1] was -2.25%; in test [2], -25.7%.

`CC(C)CN1CCC2(CCN(C(=O)c3ccc(F)cc3)CC2)C1=O`: the Percent Effect was -3.41% in test [1] and -8.12% in test [2].

Consider `Cc1ccc(CC(=O)N2Cc3nccn3CC(CN(C)C)C2)cc1` (configuration not stated), for which the figures for the Percent Effect in test [1] and in test [2] were 1.66% and 5.05%, respectively.
